Most compounds without a hit are left out; they make up all but 2.7% or so of the library.
Peg3 prom inh – inhibitors of Peg3 promoter. HeLa PEG-Prom luciferase reporter, luminescence, overnight. inhibition, % at 20 µM. 360,000 compounds, 1.7% hits. AID 588405;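 active means inhibition of at least 50% at 20 µM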
HIF-2a inh – inhibitors of HIF-2a | 786-0 RCC cells HIF-2a reporter, luciferase luminescence, overnight | inhibition, % at 18.8 µM | 360,000 compounds, 0.72% hits;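 active means inhibition of the luminescence signal of 40% or more relative to plate controls, in a single-dose primary screen at 18.75 µM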
TRPM1 prom inh – reduces MITF-dependent TRPM1 promoter luciferase signal; AID 488899; SK-MEL-5 TRPM1 promoter luciferase, 24 h; inhibition, % at 12.5 µM; 330,000 compounds, 0.83% hits;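 active means mean inhibition across replicates of 60% or more, whatever share of single replicates reaches that level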
Shn3 inh set2 – Schnurri-3 reporter inhibition in Clone20 osteoblasts | Clone20 osteoblast Shn3 3'UTR firefly luciferase, 24 h | inhibition, % at 12.5 µM | 360,000 compounds, 0.52% hits;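 active means mean inhibition of at least 75% with every replicate also reaching 75%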
CF NFkB block – inhibitors of cystic fibrosis induced NF-kB; AID 588850; 360,000 compounds, 0.86% hits; inhibition, % at 5 µM; KKLEB NF-kB-GFP reporter, PAF-induced, GFP fluorescence overnight;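 active means at least 50% inhibition at 5 µM, scaled per plate between neutral and stimulator controls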;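 further: PAF is a Pseudomonas aeruginosa culture filtrate used as stimulus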
KKLEB tox – CF airway cell cytotoxicity counter-screen | activity change (cytotoxicity), % at 5 µM | KKLEB CF airway cells viability, ATPlite luminescence, overnight; hits give low values; cells stimulated with P. aeruginosa culture filtrate | AID 602141 | 360,000 compounds, 0.36% hits;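 active means corrected activity change at or below -50% at 5 µM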
CF NFkB inh conf – confirmation of cystic fibrosis induced NF-kB inhibitors | shares compounds with CF NFkB block | KKLEB CF airway cells, PAF-induced NF-kB-GFP fluorescence, overnight | inhibition, % at 5 µM | 1,300 compounds, 64% hits; in the data active means inhibition above about 40%;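 further: stimulus PAF is a Pseudomonas aeruginosa filtrate and not platelet activating factor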
Mdm2-MdmX confirm – Mdm2/MdmX (human) interaction inhibition, confirmed; shares compounds with HIF-2a inh; SaOS-2 split-luciferase Mdm2/MdmX complementation, luminescence; inhibition, % at 8 µM; 740 compounds, 99% hits;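 active means mean inhibition of the luminescence signal across two replicates at or above 26 percent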
Target sequence (O15151 whole entry, looked up): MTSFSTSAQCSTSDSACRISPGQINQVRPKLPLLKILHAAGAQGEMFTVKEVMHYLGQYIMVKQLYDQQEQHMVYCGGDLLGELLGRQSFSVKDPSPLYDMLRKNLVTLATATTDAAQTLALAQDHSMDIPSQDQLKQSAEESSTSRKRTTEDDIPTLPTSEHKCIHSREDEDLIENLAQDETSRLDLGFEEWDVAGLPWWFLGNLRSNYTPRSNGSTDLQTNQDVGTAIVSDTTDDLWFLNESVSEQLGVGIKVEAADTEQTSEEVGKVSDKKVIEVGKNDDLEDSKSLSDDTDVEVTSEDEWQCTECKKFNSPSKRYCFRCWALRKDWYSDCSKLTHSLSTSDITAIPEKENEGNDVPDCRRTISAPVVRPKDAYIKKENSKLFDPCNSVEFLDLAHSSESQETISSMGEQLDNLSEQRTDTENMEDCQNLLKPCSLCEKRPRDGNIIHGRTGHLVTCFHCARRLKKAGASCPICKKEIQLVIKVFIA
Target sequence (Q00987 whole entry, looked up): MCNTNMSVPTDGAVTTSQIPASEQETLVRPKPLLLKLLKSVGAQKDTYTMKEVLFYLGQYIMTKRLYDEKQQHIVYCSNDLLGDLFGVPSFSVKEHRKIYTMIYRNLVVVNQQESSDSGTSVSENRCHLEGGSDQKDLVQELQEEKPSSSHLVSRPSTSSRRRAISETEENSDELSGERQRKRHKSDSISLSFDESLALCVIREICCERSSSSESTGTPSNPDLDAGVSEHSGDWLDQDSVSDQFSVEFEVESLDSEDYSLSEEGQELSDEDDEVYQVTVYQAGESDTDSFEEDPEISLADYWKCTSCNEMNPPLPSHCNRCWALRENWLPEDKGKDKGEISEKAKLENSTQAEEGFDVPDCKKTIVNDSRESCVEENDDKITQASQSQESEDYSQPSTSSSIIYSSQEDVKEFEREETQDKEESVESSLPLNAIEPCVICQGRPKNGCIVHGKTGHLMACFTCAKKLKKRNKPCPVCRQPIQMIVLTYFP
HIF-2a conf – HIF-2a inhibition, single concentration confirmation | shares compounds with HIF-2a inh | 786-0 RCC cells, HIF-2a luciferase reporter luminescence, overnight | inhibition, % at 18.8 µM | 1,800 compounds, 56% hits | AID 651580;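 active means mean inhibition across four replicates of at least 40 percent at the single tested concentration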
HIF-1a counter – HIF-1a inhibition counter-screen for HIF-2a hits; shares compounds with HIF-2a inh; MiaPaCa-2 HIF-1a luciferase reporter, desferoxamine, overnight; inhibition, % at 18.8 µM; 1,800 compounds, 72% hits;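 active means mean inhibition of the reporter signal across four replicates at the single tested dose of 50% or more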
Large screens that a line does not name were inactive (follow-up assays come after a bar, where shown).

Cc1ccccc1N(C(=O)c1csnn1)C(C(=O)NC1CCCC1)c1ccncc1 (centres undefined)	none
COc1ccc(OC(=O)C(C)N2C(=O)c3ccccc3C2=O)cc1 (centres undefined)	none
CCC(=O)N1CCCC(C(=O)NCc2ccc(C(C)C)cc2)CC1 (centres undefined)	none (no result: TRPM1 prom inh)
COc1cc(C(=O)N/N=C/c2ccc(OC)c(CN3CCN(c4ccc(F)cc4)CC3)c2)ccc1O	none
COC(=O)C(=Cc1ccccc1[N+](=O)[O-])C(=O)OC	Peg3 prom inh 53, HIF-2a inh 77, CF NFkB block 59 | CF NFkB inh conf inactive | HIF-2a conf 72 | HIF-1a counter 59
CC(/C=C1\SC(=S)N(CC(=O)O)C1=O)=C\c1ccccc1	none
CC(C)C(=O)N1CCN(c2ccc(NC(=O)c3ccc([N+](=O)[O-])o3)cc2Cl)CC1	Peg3 prom inh 109, HIF-2a inh 91, TRPM1 prom inh 85, Shn3 inh set2 96, CF NFkB block 69 | CF NFkB inh conf inactive | HIF-2a conf 80 | HIF-1a counter 99
COC(=O)c1cc(=O)n(Cc2cccs2)c(=Nc2ccc(F)cc2)s1	Peg3 prom inh 81, HIF-2a inh 66, CF NFkB block 55 (no result: TRPM1 prom inh) | CF NFkB inh conf inactive | HIF-2a conf inactive | HIF-1a counter 106
CC(C)(C)C(=O)/C(=C/c1ccncc1)n1cncn1	Peg3 prom inh 101, HIF-2a inh 93, TRPM1 prom inh 82, Shn3 inh set2 98, CF NFkB block 75 | CF NFkB inh conf 83 | Mdm2-MdmX confirm 102 | HIF-2a conf 62 | HIF-1a counter 106
CC(C)[C@H](NC(=O)OC(C)(C)C)c1nnc(S(=O)(=O)Cc2c(F)cccc2Cl)o1	Peg3 prom inh 104, HIF-2a inh 40, TRPM1 prom inh 99, Shn3 inh set2 95, CF NFkB block 83 | CF NFkB inh conf 43 | HIF-2a conf inactive | HIF-1a counter inactive
COC(=O)C(Cc1ccccc1)NC(=O)C(CC(C)C)NC(=O)OC(C)(C)C (centres undefined)	none
CCCCCOC(=O)c1[nH]c2c(c1C)C(=O)CC(c1ccco1)C2 (centres undefined)	Shn3 inh set2 92, CF NFkB block 52 | CF NFkB inh conf 85
C[C@H](CO)N1C[C@H](C)[C@@H](CN(C)C(=O)Cc2ccccc2)OCCCC[C@H](C)Oc2ccc(NC(=O)NC3CCCCC3)cc2C1=O	none (no result: TRPM1 prom inh)
Cc1noc(C)c1CSc1ccccc1C(=O)O	none
Cc1cc(C)c2nc(C(F)(F)F)c(C#N)c(N)c2c1	Peg3 prom inh 73, CF NFkB block 70 | CF NFkB inh conf 92 | Mdm2-MdmX confirm 83
CC(C)(C)c1ccc(C(=O)CC(Sc2ccc(Cl)cc2)C(=O)O)cc1 (centres undefined)	CF NFkB block 88 | CF NFkB inh conf inactive
O=C1NC[C@H](Cc2ccccc2)N(C[C@H]2CCCN2C[C@H](Cc2ccccc2)N2C[C@H](Cc3ccccc3)N(CC3CCCCCC3)C(=O)C2=O)C1=O	Peg3 prom inh 54, HIF-2a inh 80, CF NFkB block 56 | CF NFkB inh conf inactive | HIF-2a conf inactive | HIF-1a counter 105
CCOc1ccc(C(=O)CCC(=O)N(CC)CC(=O)Nc2c(F)cccc2F)cc1	none
O=C1CN(C(=O)Cn2ncc(Cl)c(Cl)c2=O)c2ccccc2N1	Peg3 prom inh 103, HIF-2a inh 96, TRPM1 prom inh 93, CF NFkB block 94 | CF NFkB inh conf 56 | HIF-2a conf inactive | HIF-1a counter 106
COc1ccc(C(=O)Nc2nc3ccccc3[nH]2)cc1OC	none
N/C(=C\C(=O)c1cc(Cl)ccc1O)C(Cl)(Cl)Cl	CF NFkB block 54 | CF NFkB inh conf inactive | Mdm2-MdmX confirm 103
O=c1c(Cl)c(Cl)cnn1Cc1nnc(-c2ccccc2Br)o1	Peg3 prom inh 106, HIF-2a inh 96, TRPM1 prom inh 95, CF NFkB block 84 | CF NFkB inh conf 45 | Mdm2-MdmX confirm 101 | HIF-2a conf 73 | HIF-1a counter 106
CN(CCC(=O)Nc1ccc(Cl)cc1)Cc1ccccc1	none
Cc1noc2ncnc(Sc3ccccc3Cl)c12	Peg3 prom inh 115, HIF-2a inh 67, CF NFkB block 53 | CF NFkB inh conf inactive | HIF-2a conf inactive | HIF-1a counter inactive
Cc1cnc(NC(=O)CCCc2nc3ccccc3s2)s1	Peg3 prom inh 98, CF NFkB block 84 | CF NFkB inh conf 89
Cc1ccc(CNc2ncnc3ccc(-c4ccoc4C)cc23)o1	CF NFkB block 74 (no result: TRPM1 prom inh) | CF NFkB inh conf 97
Cc1ccc(S(=O)(=O)N2C[C@@H]3[C@H]4CC[C@H](C4)[C@@H]3[C@@H](C)[C@H]2C#N)cc1	none
COc1ccc(C(NC(=O)C2CCN(CCCOc3ccccc3)CC2)c2cccs2)cc1 (centres undefined)	none (no result: TRPM1 prom inh)
COc1ccccc1/C=C/C(=O)c1c2c(c(C)[nH]c1=O)CCCC2	Peg3 prom inh 98, HIF-2a inh 73, TRPM1 prom inh 64, CF NFkB block 54 | CF NFkB inh conf 51 | Mdm2-MdmX confirm 103 | HIF-2a conf 63 | HIF-1a counter 88
Cn1nnnc1Sc1ncnc2scc(-c3ccc[nH]3)c12	HIF-2a inh 72, TRPM1 prom inh 84, CF NFkB block 83 | CF NFkB inh conf 64 | HIF-2a conf 41 | HIF-1a counter 100
CCN(CC)S(=O)(=O)c1cccc(NC(=O)Nc2cccc(C(F)(F)F)c2)c1	HIF-2a inh 41, CF NFkB block 63 | CF NFkB inh conf inactive | Mdm2-MdmX confirm 95 | HIF-2a conf inactive | HIF-1a counter 102
O=C(NCc1cccnc1)/C(=C\c1ccc(-c2cccc(Cl)c2)o1)S(=O)(=O)c1ccccc1	Peg3 prom inh 104, HIF-2a inh 98, TRPM1 prom inh 90, Shn3 inh set2 97, CF NFkB block 70 | CF NFkB inh conf 77 | HIF-2a conf 99 | HIF-1a counter 105
CC(=O)Oc1ccccc1C(=O)C=Cc1cccc([N+](=O)[O-])c1	Peg3 prom inh 99, HIF-2a inh 89, TRPM1 prom inh 93, CF NFkB block 80 | CF NFkB inh conf inactive | HIF-2a conf 94 | HIF-1a counter 103
